Screening results as filed in PubChem.
ALDH1A1 block – inhibitors of human aldehyde dehydrogenase 1A1. P00352. Potency, µM (titrated, usually from 75.3 µM), for inactives: top-dose activity, negative = inhibition, most hits filed as inhibitors. 7.3% of 220,000 active. Purified ALDH1A1, NADH fluorescence, propionaldehyde substrate; active = well fitted inhibition curve with a large enough effect, not every such curve was filed as active; inconclusive = small, poorly fitted or top-dose-only effect, or another doubt; inactive = no such curve, though single readings can be large or run the other way;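 note: potency is the fitted concentration of half-maximal effect; plate controls were no enzyme wells and a reference inhibitor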
HPGD block – inhibitors of human 15-hydroxyprostaglandin dehydrogenase (HPGD) | P15428 | purified HPGD, NADH fluorescence kinetic, PGE2 substrate | 4.3% of 150,000 active | Potency, µM, for the others: top-dose activity change, negative = inhibition, hits mostly inhibitors | AID 894; active = well fitted inhibition curve with a large enough effect, not every such curve was filed as active; inconclusive = small, poorly fitted or top-dose-only effect, or another doubt; inactive = no such curve, though single readings can be large or run the other way; note: potency is the fitted concentration of half-maximal effect
Target sequence (P15428 whole entry, looked up): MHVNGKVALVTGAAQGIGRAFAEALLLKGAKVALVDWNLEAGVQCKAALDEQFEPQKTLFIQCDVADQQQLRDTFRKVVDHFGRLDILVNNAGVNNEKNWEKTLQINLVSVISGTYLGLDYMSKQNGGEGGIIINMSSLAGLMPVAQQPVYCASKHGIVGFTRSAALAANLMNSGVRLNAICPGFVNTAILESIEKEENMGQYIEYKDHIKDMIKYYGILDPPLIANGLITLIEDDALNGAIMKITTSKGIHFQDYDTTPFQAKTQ
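NADH formation kinetics: reaction with 30 uM PGE2 and 1 mM NAD+ (final), 20 nM enzyme, Tris-HCl pH 8 with Tween 20, after 15 min compound preincubation at room temperature. Fluorescence change, last versus first of five reads.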
PNC assembly inh – blocks assembly of the perinucleolar compartment; activity change (PNC), negative = inhibition, % at 10 µM; AID 2417; 3.1% of 140,000 active; PC3M PTB-GFP, PNC prevalence imaging, 16 h; active compounds read low;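 active = readout at or below -70, meaning at least 70% loss of cells showing the perinucleolar compartment, a nuclear body marking cancer cells; inconclusive = readout between -30 and a set limit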;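 note: plate controls were DMSO wells for no effect and camptothecin positive control wells for full effect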
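PC3M cells stably expressing PTB-GFP, 750–1000 cells/well, treated 16 h at 37 °C with compound (23 nl of library stock), in duplicate. After paraformaldehyde fixation and Hoechst stain, imaged at 20x; PNC prevalence scored by image analysis.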
GLA inh pH 4.5 – inhibitors of human alpha-galactosidase A at pH 4.5; P06280; purified enzyme, 4-MU-alpha-Gal fluorescence, pH 4.5; activity change, negative = inhibition, % at 105 µM; 230,000 tested, under 10 active; AID 1467;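 note: 0% = full activity with enzyme and -100% = basal without enzyme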
Target sequence (P06280 whole entry, looked up): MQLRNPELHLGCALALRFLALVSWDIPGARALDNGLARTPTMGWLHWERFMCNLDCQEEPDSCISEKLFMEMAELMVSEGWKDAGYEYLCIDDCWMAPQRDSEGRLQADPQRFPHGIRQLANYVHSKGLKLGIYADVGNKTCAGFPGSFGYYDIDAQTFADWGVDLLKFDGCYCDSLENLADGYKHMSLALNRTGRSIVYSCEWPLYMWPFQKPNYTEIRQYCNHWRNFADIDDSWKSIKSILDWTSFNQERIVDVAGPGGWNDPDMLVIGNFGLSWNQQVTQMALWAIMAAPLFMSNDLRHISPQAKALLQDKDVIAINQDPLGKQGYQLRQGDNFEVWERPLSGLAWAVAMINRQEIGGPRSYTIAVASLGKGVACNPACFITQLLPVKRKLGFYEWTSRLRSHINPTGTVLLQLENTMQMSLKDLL
aGal spleen mod – inhibitors or activators of human alpha-galactosidase in spleen homogenate; P06280; human spleen homogenate, 4MU-alpha-Gal fluorescence, 40 min; Potency, µM (highest dose often 80 µM), for the others: at the highest dose activity change, negative = inhibition, usual class: inhibitors; 0.008% of 240,000 active; AID 2107;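 note: potency is the fitted concentration of half-maximal effect; 0% = enzyme with vehicle and -100% = no enzyme basal signal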
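Human spleen homogenate (1 ug) was the enzyme source, with 4-methylumbelliferyl-alpha-D-galactopyranoside (1 mM final) in pH 5.0 citrate buffer with 0.01% Tween-20. Compounds were titrated; after 40 min at 37C, NaOH/glycine stop, 4-MU fluorescence read; AC50 from Hill fits.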
ALOX12 inhib – blocks human 12-lipoxygenase activity; P18054; purified 12-hLO, xylenol orange hydroperoxide absorbance; Potency, µM (series often up to 57.1 µM), for the others: at the highest dose activity change, negative = inhibition, actives largely listed as inhibitors; 0.12% of 150,000 active; AID 1452; note: potency is the fitted concentration of half-maximal effect; nearly all actives have a fitted effect of over 55% in size
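Purified human 12hLO (150 nM final) was preincubated with compounds for 15 min at room temperature in 25 mM Hepes pH 7.0, 0.01% Triton X-100, then reacted with 40 uM arachidonic acid for 30 min. Hydroperoxide was detected with ferrous iron/xylenol orange.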
An asterisk follows results filed as active; ? = inconclusive; nt = not tested or not shown; [ ] = dose if it differs, or a comment. Compounds with a hit are over-represented: about 10% of the library has one in this group of screens. Unless noted, calls come from the whole dose curve; as a rule, active = well fitted curve in the direction sought with a large enough effect; inconclusive = small, poorly fitted or top-dose-only effect, or another doubt; inactive = no such curve, though single readings can be large; an effect the other way counts as inactive or inconclusive. Unless noted, % is set by controls: 0 for no effect and ±100 for the full control effect.

SMILES	ALDH1A1 block	HPGD block	PNC assembly inh	GLA inh pH 4.5	aGal spleen mod	ALOX12 inhib
COc1ccc(NS(=O)(=O)c2ccc(N3CCOCC3)c(NC(=O)c3ccccc3Cl)c2)cc1	7%	-11%	24	-14	8%	1%
CC1(C)OC(=O)C(=NNc2ccc(O)cc2)C(=O)O1	-9%	nt	?	2	-7%	-17%
O=C(NNC(=S)NC1CCCCC1)c1ccccc1O	-8%	nt	nt	-1	4%	nt
Cc1ccc(S(=O)(=O)N(C)CC(=O)N2CCN(C(=O)c3ccco3)CC2)cc1	?	-4%	3	2	-2%	6%
O=C(COC(=O)c1ccc([N+](=O)[O-])o1)Nc1nc2ccccc2s1	32µM*	nt	nt	-2	?	nt
[O-][n+]1cccc2ncc3cscc3c21	0%	-12%	1	-1	-11%	0%
O=C(O)CCSc1nnnn1-c1ccccc1	-2%	nt	-15	0	10%	0%
CC(/C=N/n1c(COc2ccccc2)n[nH]c1=S)=C\c1ccccc1	?	5.6µM*	80	13	0%	?
COc1ccc(C(=O)C2CCCN(C(=O)c3ccccc3C(C)=O)C2)cc1F (centres undefined)	?	nt	nt	-27	3%	nt
CC1CN(S(=O)(=O)c2cccc(C(=O)Nc3ccc(S(=O)(=O)Nc4ncccn4)cc3)c2)CC(C)O1 (centres undefined)	5%	nt	nt	-21	3%	nt
CCCc1nc(N2CCOCC2)c2sc(=S)n(-c3ccccc3)c2n1	10µM*	-4%	-2	-2	-3%	2%
Clc1ccc(C2=Nc3cc(Cl)ccc3OC2)cc1	5%	nt	nt	-6	7%	nt
CCOc1ccc(N2C(=O)CNC2=S)cc1	2%	nt	nt	2	7%	nt
C=CCC1(NC(C)c2ccccc2)CCCCC1 (centres undefined)	9%	-7%	-113*	3	-8%	-4%
COc1ccccc1N1CCN(c2nc(C)nc3c2oc2ccccc23)CC1	?	?	-102*	-3	-6%	-14%
Cc1nc2ncnn2c(C)c1CCC(=O)N1CCc2ccccc2C1	2.2µM*	-6%	4	-6	-1%	-1%
N[C@@H]1[C@@H]2[C@@H]3C[C@H]4N(CC[C@@]14C(=O)C(=O)O)CC3=CCO[C@@H]2CC(=O)O	1%[13.5 µM]	0%	nt	nt	nt	1%[11.4 µM]
Fc1ccccc1CN1CCCCCCC1	14µM*	-7%	?	-5	-1%	-5%
CC1CCc2sc(C(=O)N/N=C/c3ccc(O)cc3)cc2C1 (centres undefined)	?	nt	nt	-5	2%	nt
CC(CCc1ccccc1)NC(=O)C(=O)Nc1ccccc1 (centres undefined)	10%	0%	?	3	2%	0%
CCC(=O)NC(=S)Nc1cccc(NC(=O)c2ccccc2Cl)c1	?	-6%	-29	1	12%	-3%
CCCCCC1CC(CC(=O)O)C(=O)O1 (centres undefined)	3%	-9%	-13	3	5%	2%
COc1ccc(-n2c(SCC(=O)Nc3ccccc3)nnc2-c2ccc(NS(=O)(=O)c3ccc(C)cc3)cc2)cc1	11%	-2%	29	-18	-3%	-8%
COc1cccc(-c2cc(C(=O)NCCCn3ccnc3)c3ccccc3n2)c1	9%	-10%	-1	-8	-1%	0%
Cc1cc(NC(=O)CC(C)(C)C)nc2c1c(=O)oc1ccccc12	?	-9%	-119*	0	0%	-2%
SMILES	ALDH1A1 block	HPGD block	PNC assembly inh	GLA inh pH 4.5	aGal spleen mod	ALOX12 inhib
COc1ccc2c(c1)CCc1c-2nc2ccccc2c1N1CCOCC1	nt	nt	nt	16	25%	nt
CN(C)c1ccc(N=c2sc3ccccc3n2C)cc1	2µM*	-28%	28	0	1%	-6%
COc1ccc(-c2nnc(SCC(=O)Nc3sc4c(c3C#N)CCCC4)n2-c2ccccc2)cc1	?	-11%	-86*	3	0%	6%
CCCn1c(C)nc2c(N3CCC(N(C)C)C3)nc(C)nc21 (centres undefined)	0%	-1%	nt	-2	11%	-1%
Cc1ncc([N+](=O)[O-])n1CC(=O)N/N=C/c1ccccc1F	-7%	nt	nt	-2	1%	nt
CCOc1ccc(S(=O)(=O)NCCSCc2ccco2)cc1	2.8µM*	-22%	?	10	-4%	-5%
CCCC(c1nnnn1C1CCCC1)N1CCN(C(=O)c2ccco2)CC1 (centres undefined)	?	1%	-21	-16	-6%	-3%
COc1ccc(N2C(=O)CC(Sc3n[nH]c(-c4ccccc4)n3)C2=O)cc1 (centres undefined)	nt	nt	nt	-1	0%	nt
O=C(N/N=C/C(Cl)=C/c1ccccc1)c1ccco1	-16%	nt	nt	4	-9%	nt
Cc1ccc(/C=N/NC(=O)c2csc(C)c2)o1	?	-25%	?	-1	-2%	2%
CC(C)CNC(C(=O)Nc1ccc([N+](=O)[O-])cc1Br)c1ccccc1 (centres undefined)	3.5µM*	-23%	-18	-4	10%	0%
Cc1coc2c1C(=O)C(=O)c1c-2ccc2c1CCCC2(C)C	20µM*	16µM*	nt	-3	6%	?
COc1ccc(OCC(O)CN2C(=O)c3ccccc3S2(=O)=O)cc1 (centres undefined)	?	-12%	-83*	5	4%	0%
CN1CCN(c2c(F)cc3c(=O)c(C(=O)O)cn4c3c2OCN4C)CC1	nt	nt	nt	-1	1%	nt
COc1ccc(NC(=O)/C(C#N)=C/c2ccc(Sc3nncn3C)c([N+](=O)[O-])c2)cc1	11µM*	nt	nt	-1	-10%	nt
CC1CCN(S(=O)C23CC4CC(CC(C4)C2)C3)CC1 (centres undefined)	4%	nt	nt	8	-6%	nt
COc1ccccc1-c1nc(S(=O)(=O)c2ccc(Cl)cc2)c(N(C)C)o1	24µM*	-6%	1	1	-4%	-4%
c1ccc(CC2CCN(C3=Nc4cccc5cccc3c45)CC2)cc1	14µM*	-9%	-2	-17	1%	-12%
CCc1ccc(-c2csc(NC(=O)C3CCCO3)c2C(=O)OC(C)C)cc1 (centres undefined)	-5%	-12%	-25	5	-5%	-2%
Cc1nn(CC(=O)Nc2nnc(CC(=O)N3CCCC3)s2)c(=O)c2ccccc12	2%	nt	?	-5	8%	1%
O=C(NC(=S)Nc1ccc(N2CCOCC2)cc1)c1cncc(Br)c1	?	18µM*	23	6	-3%	-2%
CCCCC1=CC2=C(OC(C)=O)C(=O)C(C)(OC(=O)CCC(=O)OC)C(=O)C2=CO1 (centres undefined)	0%	-9%	nt	-9	-1%	2%
COc1ccc(-c2cc(C(F)(F)F)nc(NCc3ccco3)n2)cc1OC	?	?	14	2	-4%	-6%
